Among all 5,500 compounds or so, about 2,000 (36%) were called active. Not shown: some 18% with an inconclusive outcome. Rule as the data show it: active = normalized growth mostly below about 0.91 (no sharp cut-off); inconclusive = no clear call, values can overlap the other calls; inactive = mostly above about 0.92. This is one part of the list.
Test: chemical genetic growth profiling, strain panel (AID 1159580);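 also: tested at 20 µM; growth read once vehicle control cultures reached saturation at 30 °C; 1 = growth at the plate median or of vehicle wells; lower values mean less growth of the strain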
Settings: S. cerevisiae deletion strains, growth OD

Measured: normalized growth

CNNC
inactive: locus YAL013W, strain DEP1, stronger effect = lower value 1.01 | locus YAL021C, strain ccr4, stronger effect = lower value 1.01 | locus YAL026C, strain drs2, stronger effect = lower value 1.02 | locus YAL030W, strain snc1, stronger effect = lower value 1.02 | locus YBL061C, strain skt5, stronger effect = lower value 1 | locus YBR009C, strain hhf1, stronger effect = lower value 1.01 | locus YBR021W, strain FUR4, stronger effect = lower value 1.04 | locus YBR023C, strain chs3, stronger effect = lower value 1 | locus YBR171W, strain sec66, stronger effect = lower value 0.995 | locus YBR229C, strain ROT2, stronger effect = lower value 1.01 | locus YBR231C, strain swc5, stronger effect = lower value 1.01 | locus YBR279W, strain paf1, stronger effect = lower value 1.02 | locus YCL011C, strain gbp2, stronger effect = lower value 1.01 | locus YCL016C, strain dcc1, stronger effect = lower value 1.04 | locus YCL029C, strain bik1, stronger effect = lower value 1.01 | locus YCL069W, strain vba3, stronger effect = lower value 1.01 | locus YCR088W, strain abp1, stronger effect = lower value 1.01 | locus YDL005C, strain med2, stronger effect = lower value 0.987 | locus YDL035C, strain GPR1, stronger effect = lower value 1.02 | locus YDL040C, strain nat1, stronger effect = lower value 1 | locus YDL074C, strain BRE1, stronger effect = lower value 1.07 | locus YDL101C, strain DUN1, stronger effect = lower value 1.03 | locus YDL134C, strain PPH21, stronger effect = lower value 1.02 | locus YDL185W, strain tfp1, stronger effect = lower value 1.01 | locus YDL192W, strain arf1, stronger effect = lower value 0.995 | locus YDR001C, strain nth1, stronger effect = lower value 1.02 | locus YDR069C, strain doa4, stronger effect = lower value 1.02 | locus YDR101C, strain arx1, stronger effect = lower value 0.989 | locus YDR137W, strain rgp1, stronger effect = lower value 1.04 | locus YDR150W, strain NUM1, stronger effect = lower value 1 | locus YDR159W, strain sac3, stronger effect = lower value 0.991 | locus YDR162C, strain NBP2, stronger effect = lower value 1.03 | locus YDR195W, strain ref2 0.981 | locus YDR297W, strain sur2, stronger effect = lower value 1 | locus YDR318W, strain mcm21, stronger effect = lower value 0.997 | locus YDR334W, strain swr1, stronger effect = lower value 1.01 | locus YDR335W, strain msn5, stronger effect = lower value 1.01 | locus YDR388W, stronger effect = lower value 0.994 | locus YDR392W, strain spt3, stronger effect = lower value 1.01 | locus YDR502C, strain sam2, stronger effect = lower value 1.01 | locus YEL003W, strain gim4, stronger effect = lower value 1.01 | locus YEL037C, strain rad23, stronger effect = lower value 1.02 | locus YEL061C, strain CIN8 (second series), stronger effect = lower value 1.01 | locus YEL061C, strain CIN8, stronger effect = lower value 1.01 | locus YER015W, strain faa2, stronger effect = lower value 1.01 | locus YER016W, strain bim1, stronger effect = lower value 1.01 | locus YER110C, stronger effect = lower value 0.996 | locus YER111C, strain swi4, stronger effect = lower value 1 | locus YER155C, strain BEM2 (second series), stronger effect = lower value 1.04 | locus YER155C, strain BEM2, stronger effect = lower value 1.03 | locus YER167W, strain BCK2, stronger effect = lower value 1.02 | locus YFR010W, strain ubp6, stronger effect = lower value 0.993 | locus YGL078C, strain dbp3, stronger effect = lower value 1 | locus YGL086W, strain mad1, stronger effect = lower value 1.01 | locus YGL167C, strain pmr1, stronger effect = lower value 0.998 | locus YGL173C, strain kem1, stronger effect = lower value 0.987 | locus YGL227W, strain vid30, stronger effect = lower value 1.01 | locus YGL240W, strain doc1, stronger effect = lower value 0.995 | locus YGL248W, strain PDE1, stronger effect = lower value 1.02 | locus YGL253W, strain hxk2, stronger effect = lower value 1 | locus YGR078C, strain PAC10, stronger effect = lower value 1.04 | locus YGR135W, strain pre9, stronger effect = lower value 1.01 | locus YGR229C, strain SMI1, stronger effect = lower value 1.02 | locus YGR252W, strain gcn5, stronger effect = lower value 0.955 | locus YHR013C, strain ard1, stronger effect = lower value 1.02 | locus YHR027C, strain rpn1, stronger effect = lower value 1.02 | locus YHR030C, strain SLT2, stronger effect = lower value 1.02 | locus YHR079C, strain IRE1 (second series), stronger effect = lower value 1 | locus YHR094C, strain hxt1, stronger effect = lower value 0.998 | locus YHR129C, strain ARP1, stronger effect = lower value 1.02 | locus YHR142W, strain chs7, stronger effect = lower value 1.04 | locus YHR200W, strain rpn10, stronger effect = lower value 1 | locus YIL066C, strain RNR3, stronger effect = lower value 1.01 | locus YIL073C, strain SPO22, stronger effect = lower value 0.998 | locus YIL125W, strain kgd1, stronger effect = lower value 0.99 | locus YIR030C, strain dcg1, stronger effect = lower value 1.01 | locus YJL092W, strain hpr5, stronger effect = lower value 1.03 | locus YJL095W, strain BCK1 (second series), stronger effect = lower value 1.01 | locus YJL095W, strain BCK1, stronger effect = lower value 1.05 | locus YJL115W, strain asf1, stronger effect = lower value 0.994 | locus YJL129C, strain trk1, stronger effect = lower value 1.01 | locus YJL134W, strain LCB3, stronger effect = lower value 1.02 | locus YJL154C, strain vps35, stronger effect = lower value 1.02 | locus YJL164C, strain tpk1, stronger effect = lower value 0.996 | locus YJL166W, strain qcr8, stronger effect = lower value 0.997 | locus YJL168C, strain set2, stronger effect = lower value 1 | locus YJL187C, strain SWE1 (second series), stronger effect = lower value 1.02 | locus YJR043C, strain POL32, stronger effect = lower value 0.998
